Experimental data published in PubChem BioAssay (EPA / NIEHS).
Results filed as inconclusive are left out. The source made the active and inactive calls. Rule for the calls, unless noted: active = hit-call score of the fitted dose curve at least 0.9, where 1 is the maximum; inconclusive = response in the unintended direction; inactive = score below 0.9.

Legend:
[1] = TOX21_p53_BLA_p2_viability: Viability Assessment in the Tox21 HCT-116 p53 Agonism Beta-lactamase Assay, Phase 2 (AID 2283591);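 note: compound exposure lasted 16 h at 37 °C; actives lower the ATP signal meaning cytotoxicity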
Procedure, shortened: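 HCT-116 p53-bla cells (4000/well) rested 5 h at 37C, then received compounds in DMSO (217-fold dilution) for 16 h at 37C, 5% CO2. After the CCF4 read, CellTiter-Glo was added; ATP luminescence was read after 30 min at room temperature.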

[2] = biological target: Cellular tumor antigen p53 (Homo sapiens) (UniProt P04637); assay: TOX21_p53_BLA_p2_ratio: Tox21 HCT-116 p53 Agonism Beta-lactamase Assay, Ratio, Phase 2 (AID 2283592)
Chain of Cellular tumor antigen p53 (Homo sapiens) (P04637 whole entry, looked up): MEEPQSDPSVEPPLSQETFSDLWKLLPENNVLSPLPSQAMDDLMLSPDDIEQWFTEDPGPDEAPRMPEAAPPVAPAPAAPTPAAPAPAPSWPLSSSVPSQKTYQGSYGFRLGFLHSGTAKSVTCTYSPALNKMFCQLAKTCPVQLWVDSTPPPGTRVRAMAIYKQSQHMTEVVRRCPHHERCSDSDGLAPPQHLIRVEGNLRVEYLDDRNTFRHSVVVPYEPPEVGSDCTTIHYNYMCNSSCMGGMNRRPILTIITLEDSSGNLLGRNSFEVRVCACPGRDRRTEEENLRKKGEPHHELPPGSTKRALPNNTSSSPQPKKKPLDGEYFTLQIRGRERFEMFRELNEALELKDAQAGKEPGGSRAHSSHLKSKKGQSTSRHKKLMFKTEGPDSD
Procedure, shortened: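 DMSO-normalized, positive-direction endpoint derived from the 460 nm/530 nm FRET ratio in HCT116 p53 beta-lactamase reporter cells exposed 16 h at 37C and loaded with CCF4-AM for 2 h.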

[3] = biological target: Cellular tumor antigen p53 (Homo sapiens) (UniProt P04637); assay: TOX21_p53_BLA_p3_ratio: Tox21 HCT-116 p53 Agonism Beta-lactamase Assay, Ratio, Phase 3 (AID 2283596)
Procedure, shortened: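 Cells were seeded at 4000/well, rested 5 h at 37C, then dosed with DMSO compound solutions (217-fold dilution) for 16 h. CCF4-AM substrate was loaded for 2 h at room temperature, and the 460/530 nm emission ratio was fitted for gain of signal versus DMSO.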

[4] = TOX21_p53_BLA_p4_viability: Viability Assessment in the Tox21 HCT-116 p53 Agonism Beta-lactamase Assay, Phase 4 (AID 2283597);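 note: hits lower the luminescence signal meaning cytotoxicity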
Procedure, shortened: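 In this multiplexed secondary endpoint, HCT116 cells (4000 per well, compound at 5 h, 16 h treatment) received CellTiter-Glo after the beta-lactamase read. Luminescence after 30 min RT reflects ATP, and falling signal marks cytotoxicity.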

[5] = biological target: Cellular tumor antigen p53 (Homo sapiens) (UniProt P04637); assay: TOX21_p53_BLA_p5_ratio: Tox21 HCT-116 p53 Agonism Beta-lactamase Assay, Ratio, Phase 5 (AID 2283599)
Procedure, shortened: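 HCT-116 cells carrying a p53-inducible beta-lactamase reporter were seeded at 4000 cells/well and dosed after 5 h with compound in DMSO (217-fold dilution). After 16 h at 37C, CCF4-AM substrate was added for 2 h, and the 460/530 nm emission ratio was scored as gain-of-signal versus DMSO.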

[6] = biological target: Cellular tumor antigen p53 (Homo sapiens) (UniProt P04637); assay: TOX21_p53_BLA_p4_ratio: Tox21 HCT-116 p53 Agonism Beta-lactamase Assay, Ratio, Phase 4 (AID 2283601)
Procedure, shortened: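 HCT116 cells carrying an inducible beta-lactamase reporter were plated at 4000 cells/well, rested 5 h, then exposed to compounds in DMSO (217-fold dilution) for 16 h at 37C. CCF4-AM substrate was loaded 2 h at room temperature; 460/530 nm emission ratio scored gain-of-signal versus DMSO.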

[7] = TOX21_p53_BLA_p5_viability: Viability Assessment in the Tox21 HCT-116 p53 Agonism Beta-lactamase Assay, Phase 5 (AID 2283600)
Procedure, shortened: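 Here cell health was gauged by ATP levels in wells holding 4000 cells, each treated 16 h with DMSO-delivered compounds at 217-fold dilution; reduced luminescence marked toxicity.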

[8] = CCTE_Deisenroth_DEVTOX-GLR_legacy_CellCount: (Legacy) Viability Assessment in CCTE's DevTox GLR-Endo Assay, Deisenroth Lab (AID 2284331; active = hit-call score of the fitted dose curve at least 0.9, where 1 is the maximum; inactive = score below 0.9); details: actives raise or lower the signal
Procedure, shortened: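 Human pluripotent RUES2-GLR cells differentiated 48 h with two 24-h-interval exposures, 10-point 1 nM–200 uM series, 0.2% DMSO. Fixed nuclei counted by high-content imaging (5 fields/well); bidirectional fit vs DMSO, n≥4.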

[9] = test system: SRY-box transcription factor 17 (SOX17) Protein Expression, Deisenroth Lab, SOX17 (gene 64321); assay: CCTE_Deisenroth_DEVTOX-GLR_Endo_SOX17: CCTE's DevTox GLR-Endo Assay Evaluation of SRY-box transcription factor 17 (SOX17) Protein Expression, Deisenroth Lab (AID 2284413; active = hit-call score of the fitted dose curve at least 0.9, where 1 is the maximum; inactive = score below 0.9)
Procedure, shortened: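 Fluorescent microscopy of a SOX17 reporter in RUES2-GLR pluripotent cells scored endoderm differentiation after 48 h and two 24-h-spaced exposures. Values are percent change in SOX17+ population against 0.2% DMSO, n=4 experimental replicates.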

[10] = test system: Brachyury (BRA) Protein Expression, TBXT (gene 6862); assay: CCTE_Deisenroth_DEVTOX-GLR_Endo_BRA: CCTE's DevTox GLR-Endo Assay Evaluation of Brachyury (BRA) Protein Expression, Deisenroth Lab (AID 2284417; active = hit-call score of the fitted dose curve at least 0.9, where 1 is the maximum; inactive = score below 0.9)
Procedure, shortened: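 RUES2-GLR pluripotent cells differentiated 48 h with two chemical exposures 24 h apart, 10-point range 1 nM - 200 uM. Percentage of BRA+ cells per total count by high-content imaging, minus 0.2% DMSO control.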

[11] = CCTE_Deisenroth_DEVTOX-GLR_Endo_CellCount: Viability Assessment in CCTE's DevTox GLR-Endo Assay, Deisenroth Lab (AID 2284420; active = hit-call score of the fitted dose curve at least 0.9, where 1 is the maximum; inactive = score below 0.9)
Procedure, shortened: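 Measured 48 h after dosing: fluorescent nuclei counted by imaging in human RUES2-GLR cells under defined differentiation media, tested at 1 nM - 200 uM. Values are percent cell-count change relative to 0.2% DMSO.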

[12] = test system: SRY-box transcription factor 17 (SOX17) Protein Expression, Deisenroth Lab, SOX17 (gene 64321); assay: CCTE_Deisenroth_DEVTOX-GLR_Pluri_SOX17: CCTE's DevTox GLR-Pluri Assay Evaluation of SRY-box transcription factor 17 (SOX17) Protein Expression, Deisenroth Lab (AID 2284427)
Procedure, shortened: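 Using an inducible fluorescent SOX17 reporter in human pluripotent RUES2-GLR cells, compounds (1 nM - 200 uM) were given twice over 48 h differentiation. Percent SOX17+ cells minus DMSO control came from high-content image analysis.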

[13] = test system: Brachyury (BRA) Protein Expression, Deisenroth Lab, TBXT (gene 6862); assay: CCTE_Deisenroth_DEVTOX-GLR_Pluri_BRA: CCTE's DevTox GLR-Pluri Assay Evaluation of Brachyury (BRA) Protein Expression, Deisenroth Lab (AID 2284429)
Procedure, shortened: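 Mesoderm readout after 48 h differentiation of human RUES2-GLR cells, dosed twice (24-h intervals) at 1 nM - 200 uM. BRA+ frequency from fluorescence imaging of fixed, nuclear-stained cells, DMSO-corrected.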

[14] = CCTE_Deisenroth_DEVTOX-GLR_Pluri_CellCount: Viability Assessment in CCTE's DevTox GLR-Pluri Assay Evaluation of Total Cell Counts, Deisenroth Lab (AID 2284430; active = hit-call score of the fitted dose curve at least 0.9, where 1 is the maximum; inactive = score below 0.9)
Procedure, shortened: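 Cytotoxicity readout: fluorescent nuclei counts by high-content imaging, expressed as percent change relative to 0.2% DMSO. Human RUES2-GLR pluripotent line differentiated 48 h, dosed twice at 24-h intervals across 1 nM - 200 uM (10 points).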

Measured: AC50

NCC(O)CC(=O)O (stereo not given)
inactive: [1] | [2] | [3] | [4] | [5] | [6]

CN(C)CC/C=C1\c2ccccc2Sc2ccc(Cl)cc21
active: [2] 33.1 µM | [4] 35.7 µM | [6] 21.9 µM
inactive: [1] | [3] | [5]

O=C(Cn1ccnc1[N+](=O)[O-])NCCO
inactive: [1] | [2] | [3] | [4] | [5] | [7] | [6]

CC(Cl)C(Cl)Cl (stereo not given)
inactive: [1] | [2] | [3] | [4] | [5] | [7] | [6]

O=NN(CCCl)C(=O)NCCCl
inactive: [1] | [2] | [3] | [4] | [5] | [6]

CCN[C@H]1CN(CCCOC)S(=O)(=O)c2sc(S(N)(=O)=O)cc21
inactive: [1] | [2] | [3] | [4] | [5] | [6]

COc1ccc(C(=O)Nc2ccccc2CCC2CCCCN2C)cc1 (stereo not given)
inactive: [1] | [2] | [3] | [4] | [7]

CC(C)[N+]1(C)[C@@H]2CC[C@H]1CC(OC(=O)C(CO)c1ccccc1)C2 (stereo not given in full)
inactive: [1] | [2] | [3] | [4] | [5] | [7] | [6]

CC(CCC(=O)O)C(=O)O (stereo not given)
inactive: [1] | [2] | [3] | [4] | [5] | [6]

CCC(=O)c1c(O)cc(O)cc1O
inactive: [1] | [2] | [3] | [4] | [5] | [6]

O=Cc1cccc(Br)c1
inactive: [1] | [2] | [3] | [4] | [5] | [6]

Cc1cc(NS(=O)(=O)c2ccc(N)cc2)nc(C)n1
inactive: [1] | [2] | [3] | [4] | [5] | [7] | [6]

O=c1[nH]c(=O)n([C@H]2C[C@H](O)[C@@H](CO)O2)cc1Br
active: [8] 10.2 µM | [9] 0.657 µM | [10] 32.8 µM | [11] 10.2 µM | [13] 79.6 µM | [14] 23.7 µM
inactive: all other assays above

CO
inactive: [1] | [2] | [3] | [4] | [5] | [6]
